Seven molecules from PubChem BioAssay (Tox21) can be followed below.

The target in test [1] is Aryl hydrocarbon receptor (Homo sapiens) (UniProt P35869). Nature of the test: qHTS assay to identify small molecule that activate the aryl hydrocarbon receptor (AhR) signaling pathway (AID 743085). Also: nearly all actives have a fitted effect of over 15% in size. Also: potency is read from the fitted curve at half-maximal effect.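 As to activation: HG2L7.5c1 human HepG2 liver cells with stably integrated DRE-driven firefly reporter; series mostly up to about 70 µM.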 The method in brief: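 24 h compound exposure, 37C, HepG2-derived HG2L7.5c1 cells with DRE-responsive luciferase. Readouts: fluorescence viability, then luminescence at room temperature after 30 min.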
On the technique in general: qHTS replaces the single test concentration by a dilution series.

Test [2] is described as follows: qHTS assay to identify small molecule that activate the aryl hydrocarbon receptor (AhR) signaling pathway - cell viability counter screen (AID 743086). Also: nearly all actives have a fitted effect of over 45% in size. Also: potency is read from the fitted curve at half-maximal effect. The method in brief:
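Cytotoxicity counter screen: CellTiter-Fluor signal (30 min, 37 C) in 4000 HepG2 cells/well carrying the DRE-luciferase reporter, following 24 h compound exposure at 37 C.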

Test [3] concerns the target Peroxisome proliferator-activated receptor gamma (Homo sapiens) (UniProt P37231). Nature of the test: qHTS assay to identify small molecule agonists of the peroxisome proliferator-activated receptor gamma (PPARg) signaling pathway (AID 743094; active = well fitted activation curve with a large enough effect in the signal ratio in the repeat runs, not every such curve was filed as active; the % refers to the signal ratio). The method in brief:
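GeneBLAzer PPARg UAS-bla HEK293H cells carrying a stably integrated beta-lactamase reporter were pre-incubated 5 h at 37C, then exposed to compounds in DMSO for 17 h at 37C; LiveBLAzer B/G FRET substrate was added for 1 h at room temperature and fluorescence read.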

Test [4] has the same target. Nature of the test: qHTS assay to identify small molecule antagonists of the peroxisome proliferator-activated receptor gamma (PPARg) signaling pathway (AID 743191; calls by dose curve; also: series mostly up to about 63 µM; nearly all actives have a fitted effect of over 30% in size). In short, it runs like this:
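Beta-lactamase reporter under UAS control in HEK293H PPARg-bla cells; compound treatment 17 h at 37C. Read-out: fluorescence intensity after 1 h room-temperature incubation with LiveBLAzer B/G FRET substrate.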

Test [5] is described as follows: qHTS assay to identify small molecule antagonists of the peroxisome proliferator-activated receptor gamma (PPARg) signaling pathway - cell viability counter screen (AID 743194). Also: nearly all actives have a fitted effect of over 55% in size. In short, it runs like this: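 Viability was measured as CellTiter-Glo luminescence in GeneBLAzer PPARg UAS-bla HEK293H cells. These cells had been exposed 17 h at 37 C to compounds together with rosiglitazone at 50 nM final, with the beta-lactamase readout taken in the same wells.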

The nature of test [6]: qHTS assay for small molecule agonists of the antioxidant response element (ARE) signaling pathway (AID 743202; active = well fitted activation curve with a large enough effect in the signal ratio in the repeat runs, not every such curve was filed as active; the % refers to the signal ratio; also: potency is read from the fitted curve at half-maximal effect). In short, it runs like this:
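Quantitative high-throughput format in HepG2 cells bearing an integrated ARE-beta-lactamase reporter. Compound exposure lasted 16 h at 37 C, and fluorescence was read 2 h after adding LiveBLAzer B/G substrate at room temperature.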

A short description of test [7]: qHTS assay for small molecule agonists of the antioxidant response element (ARE) signaling pathway - cell viability counter screen (AID 743203; calls by dose curve; also: nearly all actives have a fitted effect of over 55% in size). In short, it runs like this: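 CellSensor ARE-bla HepG2 cells, 2,000 per well, rested 5 hrs at 37C/5% CO2, then exposed to compound in DMSO for 16 hrs; viability read as CellTiter-Glo luminescence after 30 min at room temperature, in the reporter wells.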

The nature of test [8]: qHTS assay for small molecule activators of the heat shock response signaling pathway - cell viability counter screen (AID 743209). Also: nearly all actives have a fitted effect of over 50% in size. In short, it runs like this:
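CellSensor HSE-bla HeLa cells, plated overnight at 37 C/5% CO2, were exposed to compounds in DMSO for 5 h at 37 C. Viability was then read in the same wells by CellTiter-Glo luminescence after 30 min at room temperature.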

A short description of test [9]: qHTS assay for small molecule activators of the heat shock response signaling pathway (AID 743210; active = well fitted activation curve with a large enough effect in the signal ratio in the repeat runs, with a control signal flat, not every such curve was filed as active; the % refers to the signal ratio;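 also: HeLa cells with beta-lactamase reporter driven by heat shock elements; series mostly up to about 63 µM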). In short, it runs like this:
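HeLa HSE-bla cells, overnight plating; cpd in DMSO 5 h, 37 C; LiveBLAzer B/G FRET substrate 2.5 h RT; fluorescence intensity read.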

Test [10] can be described thus: qHTS assay to identify small molecule agonists of the peroxisome proliferator-activated receptor delta (PPARd) signaling pathway - cell viability counter screen (AID 743211). Also: nearly all actives have a fitted effect of over 55% in size. Also: potency is read from the fitted curve at half-maximal effect. In short, it runs like this:
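Luminescent ATP viability assay (CellTiter-Glo, 30 min RT) in UAS-bla HEK293H cells carrying the PPAR delta reporter construct, 3000 cells/well, after a 17 h compound treatment at 37 C.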

Test [11] concerns the target Peroxisome proliferator-activated receptor delta (Homo sapiens) (UniProt Q03181). The experiment in a line: qHTS assay to identify small molecule agonists of the peroxisome proliferator-activated receptor delta (PPARd) signaling pathway (AID 743212; calls by dose curve). The method in brief: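 HEK293H PPARd-bla cells; 5 h preincubation 37 C/5% CO2; compound (DMSO) 37 C; LiveBLAzer B/G FRET substrate 2 h RT; fluorescence intensity.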

Test [12] is described as follows: qHTS assay to identify small molecule antagonists of the peroxisome proliferator-activated receptor delta (PPARd) signaling pathway - cell viability counter screen (AID 743213). Also: nearly all actives have a fitted effect of over 50% in size. Also: potency is read from the fitted curve at half-maximal effect. The method in brief:
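Same-well viability: cells pre-incubated 5 h, dosed with compound plus 300 nM L165041, kept 17 h at 37 C, FRET substrate 2 h RT, then CellTiter-Glo 30 min RT and luminescence.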

Test [13] is described as follows: qHTS assay to identify small molecule agonists of the farnesoid-X-receptor (FXR) signaling pathway - cell viability counter screen (AID 743218). Also: nearly all actives have a fitted effect of over 45% in size. Also: potency is read from the fitted curve at half-maximal effect. The method in brief:
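FXR-UAS-bla HEK 293T cells, plated 5 h at 37 C, were exposed to compounds for 16 h at 37 C. CellTiter-Glo was then added to the same wells as the bla readout; luminescence read after 30 min at room temperature.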

Test [14] in a line: qHTS assay to identify small molecule antagonists of the farnesoid-X-receptor (FXR) signaling pathway - cell viability counter screen (AID 743221; active = well fitted cell-killing curve with a large enough effect in the repeat runs, not every such curve was filed as active; also: nearly all actives have a fitted effect of over 50% in size; also: potency is read from the fitted curve at half-maximal effect). The method in brief: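 In GeneBLAzer FXR-UAS-bla HEK 293T cells stimulated with 50 uM chenodeoxycholic acid (final), compounds acted for 16 h at 37 C. Viability was assessed afterwards by CellTiter-Glo luminescence.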
The target of test [15] is Vitamin D3 receptor (Homo sapiens) (UniProt P11473). The experiment in a line: qHTS assay to identify small molecule agonists of the vitamin D receptor (VDR) signaling pathway (AID 743222; calls by dose curve). In short, it runs like this:
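VDR-bla cells were plated 4 h at 37C/5% CO2, then exposed to compounds in DMSO for 16 h. After LiveBLAzer B/G FRET substrate addition and 2 h at room temperature, beta-lactamase reporter fluorescence was read.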

For test [16] the target is unchanged. The experiment in a line: qHTS assay to identify small molecule antagonists of the vitamin D receptor (VDR) signaling pathway (AID 743223; active = well fitted inhibition curve with a large enough effect in the signal ratio in the repeat runs, not every such curve was filed as active; the % refers to the signal ratio; also: potency is read from the fitted curve at half-maximal effect). The method in brief: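 Agonist 1alpha,25-dihydroxyvitamin D3 (3 nM in well) was added with each compound to VDR-bla cells preincubated 4 h. Cells stood 16 h at 37C, then FRET substrate 2 h at room temperature; fluorescence intensity recorded.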

Test [17] in a line: qHTS assay to identify small molecule agonists of the vitamin D receptor (VDR) signaling pathway - cell viability counter screen (AID 743224). Also: nearly all actives have a fitted effect of over 50% in size. Also: potency is read from the fitted curve at half-maximal effect. In short, it runs like this: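 VDR-bla cells were preincubated 4 h at 37C/5% CO2, then exposed to compounds for 16 h. After the 2 h room-temperature bla FRET read, CellTiter-Glo was added to the same wells and luminescence read after 30 min.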

Test [18] is described as follows: qHTS assay to identify small molecule antagonists of the vitamin D receptor (VDR) signaling pathway - cell viability counter screen (AID 743225). Also: nearly all actives have a fitted effect of over 50% in size. The method in brief:
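Luminescent cell viability (CellTiter-Glo) in VDR-bla HEK 293T cells after 16 h compound exposure at 37C in the presence of 3 nM final 1-alpha,25-dihydroxy vitamin D3.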

Test [19] deals with Bile acid receptor (Homo sapiens) (UniProt Q96RI1). The experiment in a line: qHTS assay to identify small molecule antagonists of the farnesoid-X-receptor (FXR) signaling pathway (AID 743217; active = well fitted inhibition curve with a large enough effect in the signal ratio in the repeat runs, not every such curve was filed as active; the % refers to the signal ratio). The method in brief: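 FXR-UAS-bla HEK 293T cells pre-incubated 5 h at 37 °C, then exposed to compounds with chenodeoxycholic acid (50 uM final) for 16 h at 37 °C. Beta-lactamase reporter read by LiveBLAzer B/G FRET substrate fluorescence after 2 h at room temperature.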

Test [20] has the same target. Nature of the test: qHTS assay to identify small molecule agonists of the farnesoid-X-receptor (FXR) signaling pathway (AID 743220; active = well fitted activation curve with a large enough effect in the signal ratio in the repeat runs, not every such curve was filed as active; the % refers to the signal ratio). In short, it runs like this: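 Beta-lactamase reporter under UAS control in GeneBLAzer FXR HEK 293T cells (5000/well) measured with LiveBLAzer FRET substrate after 2 h at room temperature. Compound exposure lasted 16 h at 37C.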

Values joined by “and” are separate entries in the source; they are usually repeats but may differ in a detail not shown here. Equal entries are not always repeated. Results filed as inconclusive are left out. Some structures have more than one record in an assay (separate samples or runs), and their calls can disagree. Active and inactive are the calls of the source. Unless noted, calls follow the shape of the dose curve; as a rule, active = well fitted curve in the direction sought with a large enough effect in the repeat runs; inconclusive = weak or mixed curves; inactive = no such curve, though single readings can be large; an effect the other way counts as inactive or inconclusive.

Sequence of Bile acid receptor (Homo sapiens) (Q96RI1 whole entry, looked up): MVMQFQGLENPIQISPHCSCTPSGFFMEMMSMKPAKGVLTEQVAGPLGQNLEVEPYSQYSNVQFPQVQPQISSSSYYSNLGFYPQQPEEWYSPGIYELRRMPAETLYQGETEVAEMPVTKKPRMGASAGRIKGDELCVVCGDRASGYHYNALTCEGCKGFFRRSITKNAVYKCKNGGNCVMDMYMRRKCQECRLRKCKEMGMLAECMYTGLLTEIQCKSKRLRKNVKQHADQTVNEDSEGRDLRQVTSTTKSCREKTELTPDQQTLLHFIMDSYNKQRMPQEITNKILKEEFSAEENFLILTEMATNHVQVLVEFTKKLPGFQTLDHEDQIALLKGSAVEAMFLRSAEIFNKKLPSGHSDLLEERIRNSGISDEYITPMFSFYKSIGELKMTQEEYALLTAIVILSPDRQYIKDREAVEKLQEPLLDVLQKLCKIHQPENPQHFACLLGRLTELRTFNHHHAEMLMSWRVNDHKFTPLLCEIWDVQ
Sequence of Vitamin D3 receptor (Homo sapiens) (P11473 whole entry, looked up): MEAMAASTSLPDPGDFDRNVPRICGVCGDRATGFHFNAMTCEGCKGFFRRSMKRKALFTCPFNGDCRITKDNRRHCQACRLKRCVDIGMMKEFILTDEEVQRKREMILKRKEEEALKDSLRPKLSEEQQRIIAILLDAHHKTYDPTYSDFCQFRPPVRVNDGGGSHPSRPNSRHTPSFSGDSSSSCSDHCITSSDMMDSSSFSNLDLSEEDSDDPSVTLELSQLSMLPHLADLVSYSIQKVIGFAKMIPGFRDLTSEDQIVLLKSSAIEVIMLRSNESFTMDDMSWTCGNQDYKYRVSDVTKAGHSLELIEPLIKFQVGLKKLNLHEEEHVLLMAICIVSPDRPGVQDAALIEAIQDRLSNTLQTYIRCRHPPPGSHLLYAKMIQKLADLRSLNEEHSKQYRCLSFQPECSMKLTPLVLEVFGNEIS
Sequence of Peroxisome proliferator-activated receptor delta (Homo sapiens) (Q03181 whole entry, looked up): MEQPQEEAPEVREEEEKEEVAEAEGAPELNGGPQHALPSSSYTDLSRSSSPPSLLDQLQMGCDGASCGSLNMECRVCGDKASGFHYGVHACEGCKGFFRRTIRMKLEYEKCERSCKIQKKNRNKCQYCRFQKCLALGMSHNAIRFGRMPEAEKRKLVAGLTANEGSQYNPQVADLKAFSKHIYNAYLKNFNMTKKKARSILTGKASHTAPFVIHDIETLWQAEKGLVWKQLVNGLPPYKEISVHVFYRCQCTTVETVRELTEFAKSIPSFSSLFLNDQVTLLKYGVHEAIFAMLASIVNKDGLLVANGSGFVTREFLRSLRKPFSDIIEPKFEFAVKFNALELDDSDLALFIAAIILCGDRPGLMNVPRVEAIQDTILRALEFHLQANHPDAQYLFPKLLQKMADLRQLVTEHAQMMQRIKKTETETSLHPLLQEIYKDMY
Sequence of Aryl hydrocarbon receptor (Homo sapiens) (P35869 whole entry, looked up): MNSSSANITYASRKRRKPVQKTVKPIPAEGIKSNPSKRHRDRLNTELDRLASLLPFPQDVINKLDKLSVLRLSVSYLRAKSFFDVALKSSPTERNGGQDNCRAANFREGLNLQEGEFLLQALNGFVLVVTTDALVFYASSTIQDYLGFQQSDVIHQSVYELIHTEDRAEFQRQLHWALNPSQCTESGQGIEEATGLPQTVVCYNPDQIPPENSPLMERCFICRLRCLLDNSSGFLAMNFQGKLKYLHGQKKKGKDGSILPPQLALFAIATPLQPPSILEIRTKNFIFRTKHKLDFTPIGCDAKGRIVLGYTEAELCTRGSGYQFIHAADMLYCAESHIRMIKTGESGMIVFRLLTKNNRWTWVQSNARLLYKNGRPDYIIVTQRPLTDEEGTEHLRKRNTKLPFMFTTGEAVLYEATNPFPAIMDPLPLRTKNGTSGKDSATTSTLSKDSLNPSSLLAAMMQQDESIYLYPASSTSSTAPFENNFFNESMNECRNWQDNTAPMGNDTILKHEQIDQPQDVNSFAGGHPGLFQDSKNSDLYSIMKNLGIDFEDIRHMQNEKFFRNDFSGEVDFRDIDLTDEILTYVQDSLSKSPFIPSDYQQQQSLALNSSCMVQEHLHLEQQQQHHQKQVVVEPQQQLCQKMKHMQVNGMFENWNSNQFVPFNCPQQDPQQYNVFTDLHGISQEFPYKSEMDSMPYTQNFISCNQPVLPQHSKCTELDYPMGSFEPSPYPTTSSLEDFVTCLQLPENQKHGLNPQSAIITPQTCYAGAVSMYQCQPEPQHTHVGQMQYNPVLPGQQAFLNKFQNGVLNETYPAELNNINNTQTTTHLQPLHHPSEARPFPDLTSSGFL
Sequence of Peroxisome proliferator-activated receptor gamma (Homo sapiens) (P37231 whole entry, looked up): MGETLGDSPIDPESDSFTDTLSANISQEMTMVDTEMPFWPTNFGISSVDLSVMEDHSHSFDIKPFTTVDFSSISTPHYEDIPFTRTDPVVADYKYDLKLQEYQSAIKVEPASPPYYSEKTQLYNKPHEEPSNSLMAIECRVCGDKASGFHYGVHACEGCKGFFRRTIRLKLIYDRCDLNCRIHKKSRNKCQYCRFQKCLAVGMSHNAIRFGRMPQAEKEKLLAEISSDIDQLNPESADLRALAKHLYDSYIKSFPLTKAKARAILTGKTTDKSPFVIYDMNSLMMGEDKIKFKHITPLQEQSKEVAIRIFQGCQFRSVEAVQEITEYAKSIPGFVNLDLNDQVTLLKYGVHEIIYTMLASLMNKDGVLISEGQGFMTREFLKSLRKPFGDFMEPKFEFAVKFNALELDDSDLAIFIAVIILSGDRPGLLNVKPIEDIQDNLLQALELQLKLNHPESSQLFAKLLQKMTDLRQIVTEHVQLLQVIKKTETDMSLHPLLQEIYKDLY

With `CCCCC1(COC(=O)CCC(=O)O)C(=O)N(c2ccccc2)N(c2ccccc2)C1=O`, the Potency result in [1], in test [2], in [3], in [4], in [5] and in test [6] was “inactive” throughout. The Potency result in test [7], in test [8], in test [10], in test [11], in test [12] and in test [13] was “inactive” throughout. Further, the Potency entry in [14], in test [15], in test [16], in test [17] and in test [18] was “inactive” in each case. In test [9], the call was inactive.
For the molecule `CC1(C)S[C@@H]2[C@H](NC(=O)[C@H](N)c3ccccc3)C(=O)N2[C@H]1C(=O)O`, the Potency entry in test [1], in test [2], in [3], in test [4], in test [5] and in test [6] was “inactive” in each case. In addition, the Potency entry in [7], in [8], in test [10], in test [12], in [14] and in test [17] was “inactive” throughout. In addition, the Potency entry in test [18] is “inactive”.
Regarding `COc1ccc2c(c1)c(CC(=O)O)c(C)n2C(=O)c1ccc(Cl)cc1`, the Potency result in test [1], in test [2], in test [5], in test [6], in test [7] and in [8] was “inactive” each time. In addition, the Potency result in test [10], in test [12], in [13], in [14], in test [17] and in [18] was “inactive” in each case. In addition, the call in test [9] was inactive.
Consider `F[B-](F)(F)F`, for which the Potency entry in test [1], in test [2], in test [3], in test [4], in [5] and in [7] was “inactive” throughout. Further, the Potency result in test [8], in test [10], in test [12], in [14], in test [15] and in test [16] was “inactive” each time. For the same molecule, the Potency result in test [17] and in [18] was “inactive” throughout. Further, in [6], the Potency result is “inactive and 27.6 µM (active)”. Moreover, the outcome in test [9] was inactive.
On to `NC1CCCCC1`, for which the Potency in test [1] was 30.8 µM (active) and inactive. Also, the Potency result in test [2], in test [3], in test [4], in test [5], in test [6] and in test [7] was “inactive” each time. Further, the Potency result in [8], in [10], in test [11], in test [12], in test [14] and in test [15] was “inactive” in each case. Also, the Potency entry in [16], in [17] and in test [18] was “inactive” in each case. Also, the molecule was classed as inactive in test [9].
On to `Cc1cn([C@H]2C=C[C@@H](CO)O2)c(=O)[nH]c1=O`, for which the Potency entry in test [1], in [2], in test [3], in [4], in [5] and in [6] was “inactive” in each case. For the same molecule, the Potency result in test [7], in test [8], in test [10], in test [11], in test [12] and in test [19] was “inactive” throughout. Moreover, the Potency result in [13], in test [14], in test [15], in test [16], in test [17] and in [18] was “inactive” throughout. The call in test [9] and in test [20] was inactive.
With `CN(C)C(=S)SC(=S)N(C)C`, the Potency result in test [1], in [4], in test [5] and in test [18] was “inactive” each time. Also, the Potency was 1.57 µM (active) and 1.09 µM (active) in test [2]; 710 nM (active) and 389 nM (active) and 1.33 µM (active) in test [10]; 3.99 µM (active) and 549 nM (active) and 944 nM (active) in test [12]; 502 nM (active) and 2.45 µM (active) and 1.68 µM (active) in test [13]; 564 nM (active) and 1.68 µM (active) in [14]; 27.5 µM (active) in [16]. For the same molecule, the Potency in test [17] is 1.26 µM (active) and 692 nM (active) and 1.06 µM (active).
